Drawing on PubChem BioAssay (EPA / NIEHS), this text covers outcome and AC50 for 27 molecules.

The source holds several records for some structures; these can differ, active in one and inactive in another. Calls of active or inactive are those of the source. Rule for the calls: active = hit-call score of the fitted dose curve at least 0.9, where 1 is the maximum; inactive = score below 0.9.

Read-out in this test: Intercellular Adhesion Molecule 1 (ICAM1), ICAM1 (gene 3383)
The test can be described thus: BSK_3C_ICAM1: BioMAP Diversity Plus: 3C Assay for Intercellular Adhesion Molecule 1 (ICAM1) Biomarker Activity (AID 2283003). As to conditions: primary human endothelial cells (HUVEC); actives raise or lower the signal. The method, then:
BSK_3C is a cell-based, multiplexed-readout assay that uses umbilical vein endothelium, a human vascular primary cell, with measurements taken at 24 hours after chemical dosing in a 96-well plate.BSK_3C_ICAM1 is an assay component measured in the BSK_3C assay. It measures ICAM-1 antibody related to regulation of gene expression using ELISA technology.Data from the assay component BSK_3C_ICAM1 was analyzed into 1 assay endpoint. This assay endpoint, BSK_3C_ICAM1, was analyzed with bidirectional fitting relative to DMSO as the negative control and baseline of activity. Using a type of binding reporter, gain or loss-of-signal activity can be used to understand changes in the signaling as they relate to the gene ICAM1. Furthermore, this assay endpoint can be referred to as a primary readout, because this assay has produced multiple assay endpoints where this one serves a signaling function. To generalize the intended target to other relatable targets, this assay endpoint is annotated to the cell adhesion molecules intended target family, where the subfamily is Immunoglobulin CAM.
The levels of cell surface (or secreted, indicated by the prefix "s") biomarker endpoints were measured by ELISA. Overt cytotoxicity to cells in confluent adherent cultures (all systems other than the BT system) was assessed by measuring total protein levels using sulforhodamine B (SRB) staining in parallel cultures at the time of biomarker measurements, indicated as SRB endpoints. For proliferation assays for adherent cell types, individual cell types are cultured at sub-confluence and relative cell numbers quantified by SRB staining at time points optimized for each system (48 h: 3C and CASM3C systems; 72 h: BT and HDF3CGF systems; 96 h: SAg system). SRB was performed by staining cells with 0.1% SRB after fixation with 10% TCA and reading wells at 560 nm.Viability and proliferation of PBMC (T cells) was quantified by Alamar Blue reduction for the SAg and BT systems. For PBMC viability (referred to as PBMC Cytotoxicity within the assay endpoint names), cells were plated (75,000/well in a 96-well plate) and then chemical samples added for 1 h before addition of activators, SEB and TSST-1 (20 ng/mL final concentration each). Cells were incubated for 90 h. Then, Alamar Blue (20 uL/well) (Invitrogen, Cat DAL1100) was added for 6 h, and the plates were read with a fluorescence microplate reader at 546/580 nm (excitation/emission). For PBMC proliferation, cells were plated and activated as above but incubated for only 16 h prior to addition of Alamar Blue. Plates were read after 6 h.
Regarding `COC(=O)/C=C\C(=O)OC`, the outcome was inactive.
`COc1cc(CNC(=O)CCCC/C=C/C(C)C)ccc1O`: the result was inactive.
Still for that read-out and setting: for `CCC[Si](OC(C)=O)(OC(C)=O)OC(C)=O` the value was “inactive”; for `CCCCCCC(O)CCCCCCCCCCC(=O)OC` (stereo not drawn), “inactive”.
What is called AC50 is the midpoint of the concentration-response curve, whichever way the signal moves. Take `CCCCCCCCCCCCCCCCCC[N+](C)(C)C`: the half-maximal activity concentration (AC50) was 3.46 µM (active).
With `OC(C(F)(F)F)(C(F)(F)F)C(O)(C(F)(F)F)C(F)(F)F`, the outcome was inactive and the AC50 was 40.6 µM (active).
On to `CN(C)Cc1cc(C(C)(C)C)c(O)c(C(C)(C)C)c1`, for which the outcome was inactive.
Consider `COc1ccccc1Oc1c(NS(=O)(=O)c2ccc(C(C)(C)C)cc2)nc(-c2ncccn2)nc1OCCO`, for which the result was inactive.
For the molecule `COc1ccc(C(=O)c2ccccc2O)c(O)c1`, the result was inactive.
Still for that read-out and setting: for `CC[N+](CC)(CC(=O)Nc1c(C)cccc1C)Cc1ccccc1` the value was “inactive”; for `Sc1nc2ccccc2s1`, “inactive”.
Same read-out and setting: for `Cc1c(C(N)=O)cc([N+](=O)[O-])cc1[N+](=O)[O-]` the value was “inactive”; for `C1CN(CCOCCN2CCOCC2)CCO1`, “inactive”.
With `CC(C)CC(=O)CC(C)CC(C)C` (stereo not drawn), the AC50 was 35.2 µM (active).
Turning to `Cc1cc(-n2nc3ccc(Cl)cc3n2)c(O)c(C(C)(C)C)c1`, the result was inactive.
Still for that read-out and setting: to `Cc1cccnc1` belongs “inactive”; to `CC[N+](CC)(CC(=O)Nc1c(C)cccc1C)Cc1ccccc1` (tested in a mixture with another compound), “inactive”; to `CN(C)CCC(c1ccc(Cl)cc1)c1ccccn1` (stereo not drawn), “inactive”.
On the same count and under the same terms, to `O=[N+]([O-])c1cc(S(=O)(=O)Nc2ccccc2)ccc1Nc1ccccc1` belongs “inactive”.
The same measure, in the same setting: to `CCC(C)=NO` belongs “inactive”; to `Oc1cccc2ccccc12`, “inactive”.
On to `CCCCC(CC)COC(=O)C=Cc1ccc(OC)cc1` (stereo not drawn), for which the outcome was inactive.
Still for that read-out and setting: for `CC(C)C1OCCN1CCOC(=O)NCCCCCCNC(=O)OCCN1CCOC1C(C)C` (stereo not drawn) the value was “inactive”.
The same measure, in the same setting: for `CCCCCCCCCC/C=C/C1CC(=O)OC1=O` (stereo not drawn) the value was “inactive”.
On to `O=C(C(=O)c1ccccc1)c1ccccc1`, for which the result was inactive.
On the same count and under the same terms, for `CN(C)c1ccc(C(c2ccccc2)c2ccc(N(C)C)cc2)cc1` the value was “inactive”.
`CCCCCCCCCCC1CO1` (stereo not drawn): the AC50 is 36.2 µM (active).
